Measurements: the supplement of paper PMC10849652
The full data set covers some 7,900 targets. This sample favours those with a hit. About 0.6% of all pairs of compound and target were hits.

compound: O=C(O)c1ccc2c(c1)nc(Nc1cccc(Cl)c1)c1ccncc12 [silmitasertib]; experiment: log2 fold change, soluble protein after heating vs DMSO (PISA); higher = thermal stabilisation; K562 cells, 10 uM, 30 min; active = over 0.2 and 3.5 SD of the protein, either way, in both replicates (recomputed)
How it was run: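 Soluble protein was quantified by TMTpro 16plex LC-MS/MS after channel sums were equalised. It was obtained as the supernatant after 21,000xg for 90 min from pooled aliquots of K562 cells (2×10^6 cells/mL, 10 μM compound, 30 min) heated for 3 min across 48°C-58°C and extracted in PBS with 0.5% NP-40 at 4°C. Thermal stability values are relative to control samples and come from duplicates. They are given as log2 fold changes.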

Sequence of UniProt Q9BUB5 (Q9BUB5 whole entry, looked up): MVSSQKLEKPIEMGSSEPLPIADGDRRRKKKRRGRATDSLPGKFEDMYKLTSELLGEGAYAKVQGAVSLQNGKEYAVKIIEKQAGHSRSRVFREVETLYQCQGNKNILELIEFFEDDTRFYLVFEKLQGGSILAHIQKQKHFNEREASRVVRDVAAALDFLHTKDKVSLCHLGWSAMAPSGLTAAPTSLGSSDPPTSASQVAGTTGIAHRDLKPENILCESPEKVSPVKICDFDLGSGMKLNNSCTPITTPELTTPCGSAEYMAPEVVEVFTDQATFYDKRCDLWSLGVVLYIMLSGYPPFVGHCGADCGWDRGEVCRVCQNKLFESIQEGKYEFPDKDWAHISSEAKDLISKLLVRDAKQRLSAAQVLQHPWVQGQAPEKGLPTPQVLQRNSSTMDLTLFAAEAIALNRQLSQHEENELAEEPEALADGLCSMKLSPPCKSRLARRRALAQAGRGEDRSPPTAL
Sequence of UniProt P56556 (P56556 whole entry, looked up): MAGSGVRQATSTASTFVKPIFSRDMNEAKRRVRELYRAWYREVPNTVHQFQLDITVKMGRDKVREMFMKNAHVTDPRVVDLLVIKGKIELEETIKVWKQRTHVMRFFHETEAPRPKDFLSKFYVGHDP
Sequence of UniProt Q9UI09 (Q9UI09 whole entry, looked up): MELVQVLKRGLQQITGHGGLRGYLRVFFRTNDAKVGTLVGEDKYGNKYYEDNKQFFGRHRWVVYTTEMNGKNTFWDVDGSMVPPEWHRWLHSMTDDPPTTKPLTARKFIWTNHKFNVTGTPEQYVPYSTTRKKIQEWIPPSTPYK
Sequence of UniProt P15531 (P15531 whole entry, looked up): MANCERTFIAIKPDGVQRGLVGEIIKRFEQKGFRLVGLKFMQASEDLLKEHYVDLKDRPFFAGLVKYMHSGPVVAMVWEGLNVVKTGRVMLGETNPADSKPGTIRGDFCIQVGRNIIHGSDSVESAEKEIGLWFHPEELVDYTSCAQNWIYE
Sequence of UniProt Q9H8H0 (Q9H8H0 whole entry, looked up): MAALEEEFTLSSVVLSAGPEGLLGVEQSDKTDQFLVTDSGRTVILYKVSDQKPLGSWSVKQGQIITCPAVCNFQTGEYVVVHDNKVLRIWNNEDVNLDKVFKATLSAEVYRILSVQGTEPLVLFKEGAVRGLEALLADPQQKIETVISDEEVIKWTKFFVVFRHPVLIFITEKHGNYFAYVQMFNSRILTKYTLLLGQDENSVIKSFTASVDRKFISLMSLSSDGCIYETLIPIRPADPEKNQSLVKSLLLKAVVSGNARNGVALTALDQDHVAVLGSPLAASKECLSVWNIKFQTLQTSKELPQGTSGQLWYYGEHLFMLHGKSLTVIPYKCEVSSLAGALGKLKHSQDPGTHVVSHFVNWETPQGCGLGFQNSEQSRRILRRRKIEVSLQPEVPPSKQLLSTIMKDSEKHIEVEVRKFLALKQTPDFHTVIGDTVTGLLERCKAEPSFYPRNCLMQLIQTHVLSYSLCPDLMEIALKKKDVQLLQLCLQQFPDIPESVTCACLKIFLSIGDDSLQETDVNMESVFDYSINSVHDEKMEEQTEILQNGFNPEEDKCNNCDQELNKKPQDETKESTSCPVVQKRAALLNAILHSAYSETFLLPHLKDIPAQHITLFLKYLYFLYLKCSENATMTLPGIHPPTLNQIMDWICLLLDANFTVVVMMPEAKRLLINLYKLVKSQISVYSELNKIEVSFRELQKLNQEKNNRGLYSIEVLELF
Sequence of UniProt O95169 (O95169 whole entry, looked up): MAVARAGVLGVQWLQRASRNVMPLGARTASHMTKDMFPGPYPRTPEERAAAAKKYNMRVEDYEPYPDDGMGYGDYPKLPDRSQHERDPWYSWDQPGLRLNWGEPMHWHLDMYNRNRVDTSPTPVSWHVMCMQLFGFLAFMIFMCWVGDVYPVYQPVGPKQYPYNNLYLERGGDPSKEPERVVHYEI
Sequence of UniProt Q9HCE1 (Q9HCE1 whole entry, looked up): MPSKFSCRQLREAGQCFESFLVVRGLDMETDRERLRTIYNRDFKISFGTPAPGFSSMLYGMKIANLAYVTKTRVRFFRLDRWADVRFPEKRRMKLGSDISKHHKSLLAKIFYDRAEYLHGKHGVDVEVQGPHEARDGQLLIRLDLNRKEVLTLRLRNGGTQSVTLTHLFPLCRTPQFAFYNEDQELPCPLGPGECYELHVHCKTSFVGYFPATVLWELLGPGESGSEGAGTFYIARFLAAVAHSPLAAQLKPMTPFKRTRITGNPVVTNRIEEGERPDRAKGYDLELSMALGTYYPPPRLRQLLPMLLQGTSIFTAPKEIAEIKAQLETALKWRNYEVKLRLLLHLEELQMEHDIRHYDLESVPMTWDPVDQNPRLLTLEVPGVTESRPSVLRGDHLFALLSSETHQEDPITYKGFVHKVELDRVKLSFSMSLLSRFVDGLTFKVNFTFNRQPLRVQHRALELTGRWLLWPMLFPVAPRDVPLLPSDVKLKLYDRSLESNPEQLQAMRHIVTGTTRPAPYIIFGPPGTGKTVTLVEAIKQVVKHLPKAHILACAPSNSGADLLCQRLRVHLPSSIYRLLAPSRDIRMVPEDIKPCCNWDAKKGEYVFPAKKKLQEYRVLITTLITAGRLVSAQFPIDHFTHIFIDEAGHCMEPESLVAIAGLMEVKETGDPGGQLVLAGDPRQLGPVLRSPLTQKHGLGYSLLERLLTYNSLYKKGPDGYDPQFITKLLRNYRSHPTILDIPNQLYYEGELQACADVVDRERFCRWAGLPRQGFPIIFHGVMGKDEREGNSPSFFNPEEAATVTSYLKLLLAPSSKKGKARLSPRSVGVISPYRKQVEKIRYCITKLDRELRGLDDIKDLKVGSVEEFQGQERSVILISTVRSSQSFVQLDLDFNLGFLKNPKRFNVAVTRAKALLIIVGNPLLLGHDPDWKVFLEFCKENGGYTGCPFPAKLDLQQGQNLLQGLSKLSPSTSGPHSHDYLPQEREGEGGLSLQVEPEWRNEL
Sequence of UniProt Q92621 (Q92621 whole entry, looked up): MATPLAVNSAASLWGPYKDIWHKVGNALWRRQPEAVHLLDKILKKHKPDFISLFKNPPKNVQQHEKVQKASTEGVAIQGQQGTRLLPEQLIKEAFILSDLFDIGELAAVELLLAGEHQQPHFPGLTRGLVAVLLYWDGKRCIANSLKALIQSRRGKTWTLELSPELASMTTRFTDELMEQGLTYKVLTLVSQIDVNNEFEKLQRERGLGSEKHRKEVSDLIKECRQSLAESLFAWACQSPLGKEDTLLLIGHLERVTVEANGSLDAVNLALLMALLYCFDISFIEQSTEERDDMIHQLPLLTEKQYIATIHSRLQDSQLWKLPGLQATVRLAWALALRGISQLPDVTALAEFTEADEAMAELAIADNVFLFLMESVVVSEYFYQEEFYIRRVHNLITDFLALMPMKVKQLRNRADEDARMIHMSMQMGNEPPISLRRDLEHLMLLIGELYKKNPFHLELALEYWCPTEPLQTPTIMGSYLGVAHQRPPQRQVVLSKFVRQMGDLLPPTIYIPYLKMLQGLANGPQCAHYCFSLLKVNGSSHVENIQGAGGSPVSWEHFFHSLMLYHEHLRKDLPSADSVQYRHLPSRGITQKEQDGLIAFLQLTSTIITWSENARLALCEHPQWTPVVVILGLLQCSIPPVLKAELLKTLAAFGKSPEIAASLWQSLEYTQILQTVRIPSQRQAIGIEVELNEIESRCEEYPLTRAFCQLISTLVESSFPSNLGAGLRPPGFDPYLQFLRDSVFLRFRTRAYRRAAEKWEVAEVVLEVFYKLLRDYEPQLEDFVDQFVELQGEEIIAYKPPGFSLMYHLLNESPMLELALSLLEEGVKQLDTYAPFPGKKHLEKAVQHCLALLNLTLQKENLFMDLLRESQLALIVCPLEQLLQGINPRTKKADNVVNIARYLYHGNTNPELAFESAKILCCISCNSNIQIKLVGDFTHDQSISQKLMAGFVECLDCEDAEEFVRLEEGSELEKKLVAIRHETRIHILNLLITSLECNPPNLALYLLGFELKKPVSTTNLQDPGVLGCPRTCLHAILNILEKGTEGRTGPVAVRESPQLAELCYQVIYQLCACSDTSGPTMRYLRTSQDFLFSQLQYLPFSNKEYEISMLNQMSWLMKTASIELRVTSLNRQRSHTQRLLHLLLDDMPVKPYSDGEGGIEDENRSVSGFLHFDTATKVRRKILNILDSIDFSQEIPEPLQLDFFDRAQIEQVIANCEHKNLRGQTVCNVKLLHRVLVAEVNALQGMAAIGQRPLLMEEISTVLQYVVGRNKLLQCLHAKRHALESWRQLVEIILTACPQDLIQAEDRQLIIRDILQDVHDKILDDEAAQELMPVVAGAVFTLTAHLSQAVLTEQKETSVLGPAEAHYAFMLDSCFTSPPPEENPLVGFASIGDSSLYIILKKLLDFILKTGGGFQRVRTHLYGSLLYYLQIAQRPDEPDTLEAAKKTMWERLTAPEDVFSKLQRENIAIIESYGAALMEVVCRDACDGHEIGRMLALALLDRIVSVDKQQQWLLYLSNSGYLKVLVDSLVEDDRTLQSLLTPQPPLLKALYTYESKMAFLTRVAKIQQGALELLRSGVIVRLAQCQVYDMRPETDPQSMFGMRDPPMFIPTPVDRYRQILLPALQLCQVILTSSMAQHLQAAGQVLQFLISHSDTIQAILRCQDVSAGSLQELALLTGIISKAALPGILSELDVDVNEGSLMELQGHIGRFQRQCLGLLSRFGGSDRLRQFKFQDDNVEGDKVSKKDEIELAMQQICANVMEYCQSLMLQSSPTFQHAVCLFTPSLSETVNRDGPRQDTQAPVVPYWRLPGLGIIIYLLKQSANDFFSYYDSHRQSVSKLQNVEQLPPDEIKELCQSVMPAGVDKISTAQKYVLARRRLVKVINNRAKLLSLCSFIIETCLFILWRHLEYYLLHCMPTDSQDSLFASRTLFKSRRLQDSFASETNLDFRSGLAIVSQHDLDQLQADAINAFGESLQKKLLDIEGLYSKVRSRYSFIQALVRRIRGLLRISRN

log2 fold change, inactive:
NFATC2 (UniProt Q13469) -0.078
MRPS18B (UniProt Q9Y676) -0.061
PACS1 (UniProt Q6VY07) -0.074
NUP205 (UniProt Q92621) 0.058
NA, A0A0B4J2A0 0.017
OSBP (UniProt P22059) 0.014
MKNK1 (UniProt Q9BUB5) 0.012
NMNAT1 (UniProt Q9HAN9) 0.201
MRPS25 (UniProt P82663) -0.053
NME1 isoform 2 (UniProt P15531) -0.138
MRPL47 (UniProt Q9HD33) -0.021
NDUFA12 (UniProt Q9UI09) -0.052
MOV10 (UniProt Q9HCE1) 0.133
MTHFD1, A0A384N5Y3 -0.091
MRPS5 (UniProt P82675) -0.043
NFATC2IP (UniProt Q8NCF5) -0.017
NOL11 (UniProt Q9H8H0) 0.068
NDUFA6 (UniProt P56556) -0.016
OSBPL8 (UniProt Q9BZF1) 0
NOSIP (UniProt Q9Y314) 0.082
NR2C2 isoform 2 (UniProt P49116) 0.074
NDUFB8 (UniProt O95169) 0.004
NQO1 (UniProt P15559) -0.058
